Assay outcomes (PubChem BioAssay)
NPC1 promoter act – activates the NPC1 promoter; 320,000 compounds, 2.4% hits; Potency, µM (top dose mostly 9.22 µM), without a hit: top-dose activation, most hits filed as activators; Huh7 NPC1 promoter luciferase reporter, 24 h; AID 485313; also: % of control where 0% means no effect; nearly all actives have a fitted effect of over 60% in size
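NPC1 promoter–luciferase Huh7 cells; 24 h compound; luminescence.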
ELG1 genotox – inducers of genotoxicity in HEK293T ELG1-luciferase cells | Potency, µM (titrated, usually from 46 µM), without a hit: top-dose activity change, positive = activation, hits mostly activators | 330,000 compounds, 1.3% hits | HEK293T ELG1-luciferase reporter, luminescence, 16 h; also: % of control where 0% means no effect; nearly all actives have a fitted effect of over 60% in size
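Cells (2,000/well) expressing the ELG1-luciferase fusion are dosed by pin tool and kept 16 hr at 37 °C, 5% CO2. Signal comes from ONE-Glo luciferase reagent after 30 min at room temperature.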
Rab9 promoter act – activates the Rab9 promoter; 320,000 compounds, 2.8% hits; Huh7 Rab9 promoter-luciferase reporter, luminescence, 24 h; Potency, µM (series often up to 9.22 µM), without a hit: top-dose activation, negative = inhibition, actives largely listed as activators; also: % of control where 0% means no effect; nearly all actives have a fitted effect of over 60% in size
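Huh7 cells stably carrying Rab9 promoter–luciferase reporter, plated 1500 cells/well, compound added after 2 h and incubated 24 h at 37 °C; luciferase luminescence then read after 10 min with detection reagent.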
KinaseGlo FLuc – counter-screen: inhibitors of Kinase-Glo firefly luciferase; Q27757; Kinase-Glo luciferase, ATP luminescence, 8 min; Potency, µM (titrated, usually from 38.3 µM), inactives show top-dose activity change, negative = inhibition, usual class: inhibitors; 200,000 compounds, 0.28% hits; AID 1379; also: % is scaled to controls: 0 for no effect and ±100 for the full control effect; nearly all actives have a fitted effect of over 60% in size
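Compounds were added to a substrate mix at pH 7.2 (50 mM imidazole, 10 uM ATP, within the enzyme's linear range), followed by Kinase-Glo detection reagent; luminescence was measured after 8 minutes at ambient temperature.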
SMN2 splice up – SMN2 splice variant enhancement. HEK293 SMN2-luciferase splicing reporter, luminescence, 30-36 h. Potency, µM (series often up to 46.1 µM), for the others: at the top dose activity change, positive = activation, hits mostly activators. 210,000 compounds, 2.8% hits; also: % of control where 0% means no effect; nearly all actives have a fitted effect of over 55% in size
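HEK293 cells carry an SMN2 […]–luciferase reporter in which exon 7 inclusion puts luciferase in frame. Cells were plated 10-12 h before compound addition, then incubated 30-36 h at 37C. ONE-Glo luminescence was read; sodium butyrate at 4.5 mM final served as control.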
FLuc modulator – counter-screen for miR-21 project: firefly luciferase inhibitors or activators; 360,000 compounds, 6.9% hits; P08659; Potency, µM (top dose mostly 57.5 µM), inactives show top-dose activity change, negative = inhibition, usual class: inhibitors; AID 588342; purified FLuc, Km substrates, luminescence inhibition;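 also: plate controls were vehicle for no effect and reference inhibitor for full effect; nearly all actives have a fitted effect of over 55% in size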
Target sequence (P08659 whole entry, looked up): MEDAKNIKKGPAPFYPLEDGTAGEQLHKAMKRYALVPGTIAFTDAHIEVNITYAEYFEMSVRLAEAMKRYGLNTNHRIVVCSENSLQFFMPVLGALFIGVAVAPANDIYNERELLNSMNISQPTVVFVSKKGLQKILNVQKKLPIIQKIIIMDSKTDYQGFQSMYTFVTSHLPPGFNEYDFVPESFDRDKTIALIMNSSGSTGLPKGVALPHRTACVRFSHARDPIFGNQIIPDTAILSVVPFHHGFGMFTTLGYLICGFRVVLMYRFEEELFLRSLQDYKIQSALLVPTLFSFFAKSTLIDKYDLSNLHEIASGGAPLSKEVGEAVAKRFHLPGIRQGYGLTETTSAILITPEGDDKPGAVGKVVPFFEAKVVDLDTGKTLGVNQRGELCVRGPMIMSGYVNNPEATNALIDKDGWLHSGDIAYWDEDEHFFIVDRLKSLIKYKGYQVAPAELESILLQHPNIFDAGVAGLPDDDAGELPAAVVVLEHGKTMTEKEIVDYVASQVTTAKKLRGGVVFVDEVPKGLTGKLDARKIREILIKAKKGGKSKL
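Biochemical qHTS of compounds, final roughly 60 µM downward over six points, against 10 nM purified firefly luciferase using Km concentrations of substrates (10 uM D-luciferin, 10 uM ATP) in Tris acetate pH 7.5 buffer; luminescence output.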
* = called active by the depositor; ? = inconclusive; / = no result given; [ ] = dose if it differs, or a comment. Compounds with a hit are over-represented: about 7.5% of the library has one in this group of screens. Calls follow the shape of the dose curve; as a rule, active = well fitted curve in the direction sought with a large enough effect; inconclusive = small, poorly fitted or top-dose-only effect, or another doubt; inactive = no such curve, though single readings can be large; an effect the other way counts as inactive or inconclusive. Potency is read from the fitted curve at half-maximal effect.

SMILES | NPC1 promoter act | ELG1 genotox | Rab9 promoter act | KinaseGlo FLuc | SMN2 splice up | FLuc modulator
COCC(=O)Nc1ccc(OC)c(Cl)c1 | 11% | 12% | 10% | / | / | 1%
C/C(=N\NC(=O)c1cc(-c2ccc(C)s2)[nH]n1)c1ccco1 | 23% | 14% | 28% | -7% | 11µM* | 21µM*
Cc1ccc(NC(=O)Cn2c(=O)n(CCC(=O)NCc3ccccc3Cl)c(=O)c3ccccc32)c(C)c1 | / | / | / | / | -3% | -5%
O=C(Nc1ccc(Cl)cc1Cl)c1ccc2ncsc2c1 | 2.2µM* | ? | 2.2µM* | / | / | 2.7µM*
CCOC(=O)c1c(C)[nH]c(N=Nc2ccccc2C)c1C | 28% | 23µM* | ? | -4% | 19% | 15µM*
O=C(O)c1cc(/C=C/c2ccc(N3CCOCC3)c([N+](=O)[O-])c2)nc2ccccc12 | ? | ? | ? | / | / | 1.2µM*
O=C(/C=C/c1ccccc1)Nc1ccc(CN2CCOCC2)cc1 | 18% | 17% | ? | 1% | 29% | 12µM*
CC(C)(C)c1ccc(C(=O)N/N=C/c2ccccn2)cc1 | 22% | ? | 26% | / | / | 9.5µM*
N/C(=N\OC(=O)CCc1ccccc1)c1cccc(Br)c1 | -5% | 1% | 0% | -4% | -6% | 17µM*
CN(C)C(=O)c1ccc(-c2nc(NCc3ccccc3)c3ccccc3n2)cc1 | / | / | / | -3% | 4% | /
CCN(CC)C(=O)Cn1c(SCC(=O)Nc2ccc(C)c(C)c2)nc2ccccc21 | / | / | / | / | / | 1%
Clc1ccc([C@H](Cn2ccnc2)OCc2c(Cl)cccc2Cl)c(Cl)c1 | / | / | / | -3%[17.1 µM] | 6%[20.6 µM] | /
COc1cc(C2Nc3ccccc3C(=O)N2c2ccc3c(c2)OCCO3)ccc1OCC(C)C (stereo not given) | 1µM* | 1.8µM* | 0.56µM* | 0% | 3.2µM* | 15µM*
CCCNC(=S)Nc1ccc(Br)cc1 | 3% | 1% | 10% | 1% | 24% | ?
O=C(Nc1cccc(C(=O)N2CCN(c3cccc(Cl)c3)CC2)c1)c1nsc2ccccc12 | / | / | / | / | / | 2.7µM*
Cc1ccc(C)c(N2CCN(C(=O)CCc3c(C)nn(-c4ccc(N5CCCC5)nn4)c3C)CC2)c1 | / | / | / | / | / | -3%
Cc1nc2nc(-c3ccc(F)cc3)cn2nc1C | ? | 1.6µM* | 0.28µM* | / | / | 2.1µM*
COc1ccc(/C=C/C(=O)c2ccccc2O)cc1CN1CCOCC1 | -3% | -9% | 2% | -2% | -12% | -3%
Cc1cc(C2=NNC(=NC3CCCCC3)SC2)c(C)n1-c1c(C)n(C)n(-c2ccccc2)c1=O | -2% | 0% | -1% | -8% | ? | -3%
Cc1cccc(C(=O)Nc2cccc(C(=O)N3CCOCC3)c2)c1 | 18% | 17% | 14% | 16% | 6% | ?
COc1ccccc1/C=C/C(=O)Nc1ccc2c(c1)CCC2 | 3.2µM* | ? | 1.8µM* | -1% | 13µM* | 4.3µM*
COc1cccc(Cn2c(SCC(=O)N3CCN(c4ccc(F)cc4)CC3)nc3ccccc32)c1 | / | / | / | / | -8% | -1%
C=CCOC(=O)N[C@@H](c1ccccc1)[C@@H](C)[N+](=O)[O-] | / | / | / | 1% | 6% | /
Cc1c(N=Cc2ccc(Cl)o2)c(=O)n(-c2ccccc2)n1C | 1% | 1% | 2% | -6% | 7% | -4%
COCCNC(=O)c1c(-c2ccccc2)c(-c2ccccc2)nn(C)c1=O | / | / | / | / | 13% | -2%
SMILES | NPC1 promoter act | ELG1 genotox | Rab9 promoter act | KinaseGlo FLuc | SMN2 splice up | FLuc modulator
O=C(O)Cc1sc(Nc2cccc3ccccc23)nc1-c1ccccc1 | 6% | 2% | 1% | / | / | 24µM*
Cc1cccc(Nc2c3c(nc4nncn24)CCC3)c1C | / | / | / | / | -3% | 3%
COc1ccccc1C(=O)Nc1ccc(C(=O)/C=C/c2cccs2)cc1 | -2% | 1% | -9% | -1% | -15% | -19%
O=C(NCc1ccccn1)Nc1cc(Cl)ccc1Cl | 73% | -7% | 3.2µM* | / | / | 1.2µM*
CC(=O)C1=C(OC(=O)C(C)C)c2ccccc2S(=O)(=O)N1Cc1ccccc1 | / | / | / | / | / | 4%
COc1ccc(-n2c(=O)c3sc4ccccc4c3n(CC(=O)Nc3ccccc3F)c2=O)cc1 | / | / | / | / | 16% | 2%
CC(C)(C)C1CCc2onc(C(=O)NC3CCCC3)c2C1 (stereo not given) | 1% | -1% | -5% | -2% | -33% | 3%
COc1ccc(-c2cn3ccccc3n2)cc1OC | 3.2µM* | ? | 3.2µM* | 11µM* | 18µM* | 3.4µM*
O=C(COC(=O)CC1CCCC1)Nc1ccc(Cl)cc1 | 2% | -5% | -1% | / | / | 30µM*
CC(Cc1cccnc1)NC(=O)c1cc(COc2ccc(F)cc2F)on1 (stereo not given) | -3% | -6% | 6% | / | / | -10%
COc1ccc(C(C)=O)cc1COc1ccc(Cl)cc1Cl | -1% | -4% | 0% | / | / | 15µM*
O=C(Nc1ccc(Oc2ccccc2)cc1)C1CCCO1 (stereo not given) | ? | 25% | ? | -5% | 8% | ?
Cc1ccc(CNC(=O)c2ccc(Cn3c(=O)c4ccccc4n(CC(=O)Nc4ccc(C)cc4C)c3=O)cc2)cc1 | / | / | / | / | 7% | 2%
COCCN(C(=O)CSc1n[nH]c(-c2ccc(OC)cc2)n1)c1c(N)n(Cc2ccccc2)c(=O)[nH]c1=O | -1% | 3% | -8% | / | / | ?
COc1ccccc1CNC(=O)CSc1ccccc1 | ? | ? | 3.2µM* | 1% | ? | ?
Cc1cccc(-c2nc(C#N)c(N3CCCCC3)o2)c1 | ? | ? | ? | / | / | 13µM*
Cc1ccc(CCNC(=O)C(NS(=O)(=O)c2ccc3c(c2)oc(=O)n3C)C(C)C)cc1 (stereo not given) | / | / | / | / | -8% | 1%
COCC(=O)Nc1cccc(C(F)(F)F)c1 | -2% | 0% | -1% | -1% | 3.5µM* | 0%
COc1cccc(OCc2cc(C(=O)N(C)Cc3nc4ccccc4[nH]3)no2)c1 | 3.2µM* | ? | ? | / | / | 11µM*
C[N+]1(CCCC[N+]2(C)CCCCCCC2)CCCCCCC1 | / | / | / | -7%[7.66 µM] | 0%[9.22 µM] | /
COc1cccc(N2CCN(C(=O)c3ccc4nc(N5CCCCC5)sc4c3)CC2)c1 | ? | ? | ? | 2% | -22% | 19µM*
CCc1ccc(-c2csc(NC(=O)C3CCCO3)c2C(=O)OC(C)C)cc1 (stereo not given) | -1% | -7% | 0% | -1% | -30% | 2%
CC(=O)Nc1ccc(NC(=O)C2(c3cccs3)CCOCC2)cc1 | / | / | / | / | / | -2%
CCc1ccc(C(=O)Nc2nnn(CC)n2)cc1 | 2µM* | 1.6µM* | 0.5µM* | ? | 0.5µM* | 4.3µM*
Cc1cccc(NC(=O)CN2CCCCCC2)c1 | -6% | 2% | 1% | / | / | 6%
Cn1cc(C(=O)C(=O)N2CCc3ccccc32)c2ccccc21 | 3.2µM* | ? | 2.8µM* | / | / | 1%
NC(=O)c1cc[n+](CC2=C(C(=O)O)N3C(=O)[C@@H](NC(=O)[C@H](c4ccccc4)S(=O)(=O)[O-])[C@@H]3SC2)cc1 | / | / | / | 2%[17.1 µM] | 3%[20.6 µM] | /
